Assay results as given in the supplement of paper PMC6555819.

system: RARa:RXR (NR concentration 270 nM, RXRa partner concentration 90 nM); test: PBM binding z-score (relative to random genomic background probes); higher = stronger binding; sequences stand for … in GC…GCGATTGACAGCGTAGAATGAAGG
Summary of the method: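 Custom Agilent 4×180K protein-binding microarrays carried double-stranded probes. Their 34-nt variable regions held direct-repeat seeds, single-nucleotide variants, half-site ablations and random human genomic background sequences. Arrays were incubated 1 h with ligand-free nuclear receptor dimers in PBS pH 7.4, 2% milk, 0.02% Triton X-100, 1 mM DTT, 0.2 mg/mL BSA and 0.4 mg/ml salmon testes DNA. Antibodies against each partner (one per run) detected binding, and scanned fluorescence was regression-normalized. Binding z-scores use random background probes as reference.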

Sequence	PBM binding z-score
TCATATAGGTACATGCTAGGTGAAAGTCCGATCT	0.868
CGAACTAAGTCAAGGACAGTGAATCTCCGCACGC	0.0296
AATACAGGGTCACTAGGCGAGAGTAGGTACGAAT	4.27
CGTCCAAGGTCAAAGGTCAGAGAAGAGATGACGG	8.89
TATAGTTGGTCAAAGGTCACACACTCGAAATGCG	6.91
TTACCAAGGTGAAAGGTTGTTGATGCACGCCTTG	2.32
ACTAGCAGGCCAAGTTTGGGTCGCTCAAACAAAG	-0.147
CTCGAAAGGTCGTGCTCAGGTGAGTAGACCAAAC	4.48
GGAACGAGGGCATTCTAGTTGATAGCATGGCGAT	0.248
CCAGACAGCTGAAAGGTAACTCAGTCTGGTACGC	0.0105
CGAACTAGGTCATCCAGAACAGTGAATACATTGA	2.32
TCTTGTAGATCAGCAGATTAAGAAAGCTGGCCAA	-0.157
ACTATTAGTTGACTTAGGGAAACCGATACGACGC	0.0911
CGAACTGGGTCATTGACAGGACAGTGAATAGTAA	2.18
TCTCGGAGGACACCAAGGTCAGAGCTTTCCAGAG	2.17
TCTTGTAGACCAATAGAGGTTAAGAAAGTGCGCT	1.6
GCTAGTTGGTCAGTAAAAAGTCACACACCGGTCG	0.255
AGAACGAGGGCAGGCTGAGTTGATAGCAGAGTAG	-0.281
CCGAGGAGGTTATGGGGCATTCAGGCAACGGTGA	1.43
CCTAGCAGGCCAATCTGGGTTACTCAAGGCTTGA	-0.308
ACTATTAGTTGACTTAGGGCAAGCGATACGACGC	0.775
CCTTACGGGGCACTGACAGGTTATAGCATTTGGA	0.21
